Assay [1] can be described thus: ATG_M_61_CIS: Attagene CIS-FACTORIAL HepG2 Assay for M61 Transcription Factor (Internal Marker) (AID 2282937). The conditions noted are these: HepG2 Attagene CIS-FACTORIAL M61 internal marker reporter; actives raise or lower the signal. The gist of the method:
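Background-control endpoint: HepG2 cells with cis-regulated reporter constructs, 24 h exposure, reporter mRNA detected via fluorescent primer extension and capillary electrophoresis; values from bidirectional fitting with DMSO baseline.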

Assay [2] is described as follows: ATG_EGR_CIS: Attagene CIS-FACTORIAL HepG2 Assay for human Early Growth Response 1 (EGR1) (AID 2282938). The following applies: HepG2 Attagene CIS-FACTORIAL EGR reporter mRNA; actives raise or lower the signal. The gist of the method:
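Endpoint derived by bidirectional fitting versus DMSO vehicle. Method: cis-promoter reporter units transfected into HepG2, 24 h dosing, RNA isolation, RT-PCR with 6-FAM primer extension and HpaI digestion, then capillary electrophoresis fluorescence detection.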

A short description of assay [3]: ATG_M_19_CIS: Attagene CIS-FACTORIAL HepG2 Assay for M19 Transcription Factor (Internal Marker) (AID 2282939). The following applies: HepG2 Attagene CIS-FACTORIAL M19 internal marker reporter; actives raise or lower the signal. The gist of the method:
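In this multiplexed cell assay, transiently transfected HepG2 reporter units report endogenous transcription-factor activity; after 24 hours of treatment, labelled reporter cDNA fragments are quantified by capillary electrophoresis and fitted bidirectionally against DMSO.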

The nature of assay [4]: ATG_ERE_CIS: Attagene CIS-FACTORIAL HepG2 Assay for Estrogen Response Element (ERE) (AID 2282940). The following applies: HepG2 ERE cis-reporter, Attagene RNA transcript; actives raise or lower the signal. The method in brief:
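Measuring endogenous transcription factor output, the assay doses transfected HepG2 cells for 24 hours and quantifies reporter transcripts by fluorescent RT-PCR and capillary electrophoresis, with DMSO as baseline.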

Assay [5] is described as follows: ATG_Ets_CIS: Attagene CIS-FACTORIAL HepG2 Assay for human Erythroblast Transformation Specific (ETS) (AID 2282941). The following applies: HepG2 ETS cis-reporter transcription, actives raise or lower the signal. The method in brief: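 Bidirectional fit versus DMSO of reporter mRNA signal, detected by RT-PCR and capillary electrophoresis in HepG2 cells transiently transfected with cis-element reporters and dosed 24 h.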

Assay [6] has as its target Hepatocyte nuclear factor 3-beta (Homo sapiens) (UniProt Q9Y261). Kind of assay: ATG_FoxA2_CIS: Attagene CIS-FACTORIAL HepG2 Assay for human Forkhead box A2 (FOXA2) (AID 2282942). The conditions noted are these: HepG2 cis-reporter transcription factor activity, 24 h; actives raise or lower the signal. The gist of the method:
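Measured: reporter mRNA induction or loss in HepG2 transiently carrying multiple cis-regulated reporter units, 24 h after dosing. Quantified by RT-PCR plus capillary electrophoresis, normalised to DMSO.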

Assay [7] can be described thus: ATG_FoxO_CIS: Attagene CIS-FACTORIAL HepG2 Assay for human Forkhead box O (FoxO) (AID 2282943). The conditions noted are these: HepG2 Attagene cis-reporter, FoxO element, mRNA; actives raise or lower the signal. The gist of the method:
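HepG2 cells transiently transfected with cis-element-driven reporter units report endogenous FoxO activity. After 24 h chemical exposure, reporter mRNA quantified by RT-PCR, fluorescent labeling, HpaI digestion and capillary electrophoresis; bidirectional fit versus DMSO.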

Assay [8] is described as follows: ATG_GATA_CIS: Attagene CIS-FACTORIAL HepG2 Assay for human GATA Binding Protein (AID 2282944). The conditions noted are these: HepG2 GATA cis-element reporter, Attagene multiplex mRNA; actives raise or lower the signal. The gist of the method:
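Measures endogenous transcription factor-driven reporter mRNA in HepG2 cells transiently carrying cis-regulated constructs. 24 h dosing; RNA via oligo(dT) reverse transcription, PCR, HpaI digestion, capillary electrophoresis; fitted relative to DMSO.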

The nature of assay [9]: ATG_GLI_CIS: Attagene CIS-FACTORIAL HepG2 Assay for human Zinc Finger Protein GLI1 (AID 2282945). The following applies: HepG2, Attagene cis-factorial reporter mRNA, GLI element; actives raise or lower the signal. The gist of the method:
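Transiently transfected HepG2 cells report endogenous transcription factor activity via cis-element-driven reporter units. After 24 h compound exposure, reporter mRNA was measured by RT-PCR with capillary electrophoresis; bidirectional fitting against DMSO baseline.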

A short description of assay [10]: ATG_GRE_CIS: Attagene CIS-FACTORIAL HepG2 Assay for human Glucocorticoid Response Elements (GRE) (AID 2282947). The conditions noted are these: HepG2 GRE cis-reporter, Attagene multiplex mRNA; actives raise or lower the signal. The method in brief:
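Fluorescence intensity of reporter-specific cDNA fragments, separated by capillary electrophoresis, provides the signal. Constructs carry cis-regulating promoters in transiently transfected HepG2 liver cells; 24 h incubation; fitting is bidirectional against DMSO.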

A short description of assay [11]: ATG_M_32_CIS: Attagene CIS-FACTORIAL HepG2 Assay for M32 Transcription Factor (Internal Marker) (AID 2282949).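 Further: background control marker of the multiplexed CIS panel rather than a real target.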 The conditions noted are these: HepG2 Attagene cis-factorial M32 reporter, mRNA; actives raise or lower the signal. The gist of the method: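 HepG2 transfectants (cis-regulated reporter transcription units) dosed 24 h. Reporter mRNA by RT-PCR plus CE, analysed as gain or loss relative to DMSO.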

Assay [12] can be described thus: ATG_M_06_CIS: Attagene CIS-FACTORIAL HepG2 Assay for M06 Transcription Factor (Internal Marker) (AID 2282950). The following applies: HepG2 Attagene CIS-FACTORIAL M06 internal marker reporter; actives raise or lower the signal. The method in brief:
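One of many multiplexed endpoints: HepG2 reporter mRNA after 24 h dosing, detected by RT-PCR and capillary electrophoresis fluorescence; gain or loss of signal analysed against DMSO.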

Assay [13] addresses Hypoxia-inducible factor 1-alpha (Homo sapiens) (UniProt Q16665). Kind of assay: ATG_HIF1a_CIS: Attagene CIS-FACTORIAL HepG2 Assay for human Hypoxia Inducible Factor 1 (HIF1A) (AID 2282951). The following applies: HepG2 Attagene cis-factorial HIF1a reporter transcription; actives raise or lower the signal. The gist of the method: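 Dosed 24 h, transfected HepG2 cells yielded total RNA whose reporter transcripts were RT-PCR-amplified and sized by capillary electrophoresis using fluorescent labelling; DMSO defined baseline, with gain and loss of signal both fitted.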

For assay [14], the target named is Hepatocyte nuclear factor 6 (Homo sapiens) (UniProt Q9UBC0). Kind of assay: ATG_HNF6_CIS: Attagene CIS-FACTORIAL HepG2 Assay for human Hepatocyte Nuclear Factor 6 (HNF6) (AID 2282952). The conditions noted are these: HepG2 Attagene cis-factorial HNF6 reporter transcription; actives raise or lower the signal. The gist of the method: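 First, HepG2 cells were transfected with the multiplexed cis reporter library and dosed with chemical for 24 h. Next, RNA was reverse-transcribed, PCR-amplified and fluorescently labelled. Finally, HpaI-digested fragments were read by capillary electrophoresis.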

For assay [15], the target named is Heat shock factor protein 1 (Homo sapiens) (UniProt Q00613). Kind of assay: ATG_HSE_CIS: Attagene CIS-FACTORIAL HepG2 Assay for human Heat Shock Transcription Factor 1 (HSE) (AID 2282953). The conditions noted are these: HepG2 HSE cis-reporter, Attagene RNA transcription; actives raise or lower the signal. The method in brief:
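Using HepG2 with transfected cis-driven reporter constructs, compound effects on endogenous factor activity are scored as reporter mRNA change at 24 h. Detection: RT-PCR, HpaI digestion, capillary electrophoresis; bidirectional fitting to DMSO.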

Assay [16] can be described thus: ATG_MRE_CIS: Attagene CIS-FACTORIAL HepG2 Assay for human Metal Responsive Element (MRE) (AID 2282954). The following applies: HepG2 MRE cis-reporter transcription, Attagene multiplex; actives raise or lower the signal. The method in brief:
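Measured here is mRNA induction from an MRE cis-element reporter in HepG2 after 24 h, quantified by fluorescence of labelled RT-PCR products on capillary electrophoresis; gain- and loss-of-signal fits use DMSO as baseline.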

A short description of assay [17]: ATG_ISRE_CIS: Attagene CIS-FACTORIAL HepG2 Assay for human Interferon Regulatory Factor 1 (IRF1) binding to an Interferon-Stimulated Response Element (ISRE) (AID 2282948). The following applies: HepG2 ISRE cis-reporter (Attagene), mRNA transcription readout; actives raise or lower the signal. The method in brief:
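Uses HepG2 liver cells transfected with cis-regulated reporters and measures mRNA 24 h post-dosing through RT-PCR, primer-extension labelling and capillary electrophoresis, with DMSO as negative control.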

A short description of assay [18]: ATG_PBREM_CIS: Attagene CIS-FACTORIAL HepG2 Assay for human Phenobarbital-responsive Enhancer Module (PBREM) (AID 2282955). The conditions noted are these: HepG2 PBREM cis-reporter, Attagene multiplexed transcription; actives raise or lower the signal. The gist of the method:
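Transfected liver-derived HepG2 cells exposed 24 h; PBREM reporter transcript quantified via RT-PCR and capillary electrophoresis, with activity in either direction referenced to DMSO.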

For assay [19], the target named is Bile acid receptor (Homo sapiens) (UniProt Q96RI1). Kind of assay: ATG_IR1_CIS: Attagene CIS-FACTORIAL HepG2 Assay for human Nuclear Receptor Subfamily 1 Group H Member 4 (NR1H4), IR1 submotif (AID 2282946). The conditions noted are these: IR1 reporter transcription, actives raise or lower the signal. The gist of the method:
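Fluorescence of capillary-separated, HpaI-digested RT-PCR reporter products gave IR1-element mRNA induction in HepG2 cells 24 h after dosing. Endogenous transcription factors drove the cis-regulated reporters; activity was fitted bidirectionally against DMSO.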

Drawing on PubChem BioAssay (EPA / NIEHS), this text covers outcome and AC50 for five compounds.

Active and inactive are the calls of the source. How the source made its calls: active means hit-call score of the fitted dose curve at least 0.9, where 1 is the maximum; inactive means score below 0.9.

What is called AC50 is the concentration at which the activity in the assay is half-maximal.

Sequence of Heat shock factor protein 1 (Homo sapiens) (Q00613 whole entry, looked up): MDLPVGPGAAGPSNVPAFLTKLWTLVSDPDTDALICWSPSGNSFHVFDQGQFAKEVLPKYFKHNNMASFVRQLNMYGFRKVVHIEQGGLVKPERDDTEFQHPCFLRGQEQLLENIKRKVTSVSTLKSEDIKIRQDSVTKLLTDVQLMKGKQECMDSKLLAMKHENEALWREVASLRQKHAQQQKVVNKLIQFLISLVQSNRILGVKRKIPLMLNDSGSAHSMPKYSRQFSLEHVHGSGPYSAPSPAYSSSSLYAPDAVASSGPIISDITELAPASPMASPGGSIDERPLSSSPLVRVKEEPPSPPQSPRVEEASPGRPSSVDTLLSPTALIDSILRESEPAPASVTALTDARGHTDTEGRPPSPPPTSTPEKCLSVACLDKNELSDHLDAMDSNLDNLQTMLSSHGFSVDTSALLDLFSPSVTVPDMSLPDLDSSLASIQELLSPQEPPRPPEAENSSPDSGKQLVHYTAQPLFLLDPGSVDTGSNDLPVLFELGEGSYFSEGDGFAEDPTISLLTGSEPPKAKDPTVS
Sequence of Hepatocyte nuclear factor 3-beta (Homo sapiens) (Q9Y261 whole entry, looked up): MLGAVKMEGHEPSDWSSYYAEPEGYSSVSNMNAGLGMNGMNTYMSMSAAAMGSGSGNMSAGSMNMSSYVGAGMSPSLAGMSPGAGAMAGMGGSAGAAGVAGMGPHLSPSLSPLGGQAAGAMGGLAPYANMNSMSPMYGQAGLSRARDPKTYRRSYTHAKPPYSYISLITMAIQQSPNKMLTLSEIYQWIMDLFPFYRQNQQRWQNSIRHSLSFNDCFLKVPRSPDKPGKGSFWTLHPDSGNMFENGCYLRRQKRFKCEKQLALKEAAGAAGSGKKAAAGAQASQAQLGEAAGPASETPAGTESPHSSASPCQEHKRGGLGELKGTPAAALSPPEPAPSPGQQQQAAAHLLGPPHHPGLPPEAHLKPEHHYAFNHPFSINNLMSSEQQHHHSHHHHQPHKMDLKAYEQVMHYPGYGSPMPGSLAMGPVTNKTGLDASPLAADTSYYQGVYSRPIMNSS
Sequence of Hypoxia-inducible factor 1-alpha (Homo sapiens) (Q16665 whole entry, looked up): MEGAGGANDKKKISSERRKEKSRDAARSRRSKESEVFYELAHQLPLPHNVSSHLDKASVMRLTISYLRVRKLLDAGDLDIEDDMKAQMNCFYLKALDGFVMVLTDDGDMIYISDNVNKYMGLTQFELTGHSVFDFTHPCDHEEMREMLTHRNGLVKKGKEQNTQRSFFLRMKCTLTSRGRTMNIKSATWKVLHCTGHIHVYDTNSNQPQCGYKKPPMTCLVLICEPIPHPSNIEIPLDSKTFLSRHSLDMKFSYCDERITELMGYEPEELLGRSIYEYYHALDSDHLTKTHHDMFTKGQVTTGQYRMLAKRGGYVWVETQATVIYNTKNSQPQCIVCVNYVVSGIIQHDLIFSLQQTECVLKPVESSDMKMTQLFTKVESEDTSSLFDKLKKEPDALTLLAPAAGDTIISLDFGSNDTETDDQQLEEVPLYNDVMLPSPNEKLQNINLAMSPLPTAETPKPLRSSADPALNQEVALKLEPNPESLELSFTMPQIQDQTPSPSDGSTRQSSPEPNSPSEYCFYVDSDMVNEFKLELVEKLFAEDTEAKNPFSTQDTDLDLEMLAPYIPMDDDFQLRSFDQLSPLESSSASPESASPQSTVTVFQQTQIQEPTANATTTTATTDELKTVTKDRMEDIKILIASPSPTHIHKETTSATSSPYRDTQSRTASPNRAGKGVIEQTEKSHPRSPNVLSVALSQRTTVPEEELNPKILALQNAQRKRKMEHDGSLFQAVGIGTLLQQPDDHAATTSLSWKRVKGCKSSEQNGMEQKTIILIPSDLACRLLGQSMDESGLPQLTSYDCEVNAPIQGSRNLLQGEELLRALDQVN
Sequence of Hepatocyte nuclear factor 6 (Homo sapiens) (Q9UBC0 whole entry, looked up, the tested form may be a part): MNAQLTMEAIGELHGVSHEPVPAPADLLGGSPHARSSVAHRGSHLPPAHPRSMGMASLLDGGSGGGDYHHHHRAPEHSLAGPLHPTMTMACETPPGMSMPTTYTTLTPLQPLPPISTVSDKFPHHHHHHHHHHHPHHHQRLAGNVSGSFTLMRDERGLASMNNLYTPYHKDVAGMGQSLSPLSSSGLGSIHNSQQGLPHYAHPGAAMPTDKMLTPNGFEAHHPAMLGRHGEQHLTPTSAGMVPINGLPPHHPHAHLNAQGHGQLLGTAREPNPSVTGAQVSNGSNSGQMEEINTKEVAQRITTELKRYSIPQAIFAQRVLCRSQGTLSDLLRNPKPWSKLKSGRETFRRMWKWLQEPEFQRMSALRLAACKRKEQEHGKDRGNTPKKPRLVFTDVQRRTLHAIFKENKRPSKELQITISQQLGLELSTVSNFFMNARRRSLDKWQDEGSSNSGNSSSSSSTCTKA
Sequence of Bile acid receptor (Homo sapiens) (Q96RI1 whole entry, looked up): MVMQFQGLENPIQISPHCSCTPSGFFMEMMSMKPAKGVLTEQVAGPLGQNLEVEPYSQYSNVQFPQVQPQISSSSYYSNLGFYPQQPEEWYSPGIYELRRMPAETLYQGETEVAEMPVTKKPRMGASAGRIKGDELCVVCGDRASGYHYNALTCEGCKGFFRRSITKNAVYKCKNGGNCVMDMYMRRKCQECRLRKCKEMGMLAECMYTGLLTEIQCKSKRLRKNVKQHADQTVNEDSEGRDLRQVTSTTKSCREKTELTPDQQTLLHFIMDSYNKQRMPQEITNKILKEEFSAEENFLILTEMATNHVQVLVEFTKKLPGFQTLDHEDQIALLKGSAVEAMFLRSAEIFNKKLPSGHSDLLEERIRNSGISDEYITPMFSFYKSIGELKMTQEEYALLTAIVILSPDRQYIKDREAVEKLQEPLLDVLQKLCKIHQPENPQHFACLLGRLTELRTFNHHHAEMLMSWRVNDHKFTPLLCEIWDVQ

In the case of `CCC(CO)CO`, the compound was classed as inactive in assay [1], in assay [2], in [3], in [4], in assay [5] and in assay [6]. Also, the result in assay [7], in assay [8], in assay [9], in [10], in assay [11] and in assay [12] was inactive. The compound was classed as inactive in assay [13], in [14], in assay [15] and in [16].

For `CCN(CCC#N)c1ccc(N=Nc2c(Cl)cc([N+](=O)[O-])cc2Cl)cc1`, the compound was classed as inactive in [1], in assay [2], in assay [3], in assay [4], in assay [5] and in [6]. The outcome in [7], in assay [8], in assay [9], in [10], in [17] and in assay [11] was inactive. For the same compound, the outcome in assay [12], in assay [14], in [15], in [16] and in assay [18] was inactive. For the same compound, the AC50 in assay [13] is 43.3 µM (active).

Regarding `C=C(C)C(=O)OCCO`, the compound was called inactive in assay [2], in assay [3], in assay [4], in assay [5], in [6] and in assay [7]. Besides, the result in assay [8], in assay [9], in assay [19], in assay [10], in assay [17] and in assay [11] was inactive. Further, the call in assay [12], in assay [13], in assay [15], in assay [16] and in assay [18] was inactive.

As for `CC1(C)[C@H]2CC[C@]1(C)C(=O)C2`, the compound was called inactive in assay [1], in [2], in assay [3], in assay [4], in assay [5] and in [6]. Moreover, the compound was called inactive in assay [7], in [8], in assay [9], in assay [10], in [17] and in [11]. For the same compound, the compound was called inactive in [12], in assay [13], in assay [14], in assay [15], in assay [16] and in assay [18].

As for `COCCOCCOCCOCCOC`, the result in assay [1], in assay [2], in [3], in assay [5], in assay [6] and in [7] was inactive. Also, the outcome in assay [8], in assay [9], in assay [10], in [17], in assay [11] and in assay [12] was inactive. Moreover, the outcome in assay [13], in [14] and in assay [16] was inactive.
